Assay results taken from PubChem BioAssay (Tox21).
Results filed as inconclusive are left out. Activity calls are given as the source filed them. Unless noted, calls come from the whole dose curve.

Key:
[1] = Nuclear factor erythroid 2-related factor 2/antioxidant responsive element (Nrf2/ARE) small molecule agonists: qHTS cell viability counter screen in human keratinocytes (AID 1919968; active = well fitted curve in the direction sought with a large enough effect in the repeat runs; an effect the other way counts as inactive or inconclusive; note: nearly all actives have a fitted effect of over 55% in size; note: potency is the fitted concentration of half-maximal effect)
How it was run: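 KeratinoSens cells (HaCaT keratinocytes stably carrying an ARE-luciferase reporter) were seeded at 1,500 cells/well and rested 5 h at 37 C/5% CO2. They were then exposed to compounds in DMSO for 23 h. Viability was read by CellTiter-Fluor fluorescence after 1 h.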

[2] = Nuclear factor erythroid 2-related factor 2/antioxidant responsive element (Nrf2/ARE) small molecule agonists: luciferase reporter gene qHTS assay in human keratinocytes (AID 1919969); note: nearly all actives have a fitted effect of over 35% in size; note: potency is the fitted concentration of half-maximal effect
[3] = target: Gonadotropin-releasing hormone receptor (Homo sapiens) (UniProt P30968); test: Human gonadotropin-releasing hormone receptor (GnRHR) small molecule agonists, calcium flux assay in GnRHR-HEK293 cells (AID 1920063); note: nearly all actives have a fitted effect of over 35% in size
How it was run: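 HEK293 cells stably expressing human GnRHR were plated 18 h at 37 °C, loaded with calcium dye 1 h at 37 °C, then given compound in agonist mode; fluorescence (Ex/Em 480/540) read kinetically for 3 min at 1 s intervals.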

[4] = target: KiSS-1 receptor (Homo sapiens) (UniProt Q969F8); test: Human kisspeptin (KISS1R) small molecule agonists, calcium flux assay in KISS1R-HEK293 cells (AID 1920064; active = well fitted curve in the direction sought with a large enough effect in the repeat runs; an effect the other way counts as inactive or inconclusive)
How it was run: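 HEK293 cells stably expressing human KISS1R were plated 18 h at 37 °C, loaded with calcium dye for 1 h at 37 °C, then given compound by pin tool. Fluorescence (Ex/Em 480/540) was read kinetically for 3 min.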

[5] = G protein-coupled receptor (GPCR) small molecule agonists, calcium flux assay: HEK293 wild type cell line counter screen (AID 1920065)
How it was run: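 Cells were plated and cultured 18 h at 37 C/5% CO2, then loaded with calcium dye for 1 h at 37 C. Compounds in DMSO were pin-transferred in agonist mode, and fluorescence (Ex/Em 480/540) was read kinetically for 3 min at 1 s intervals.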

[6] = p53 small molecule agonists, cell-based qHTS assay with human liver microsomes (AID 1963577)
How it was run: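 p53RE-bla reporter cells were pre-incubated 5 h at 37 C, then treated with compounds plus human liver microsomes (0.5 mg/mL final) and NADPH (0.5 mg/mL final) for 16 h at 37 C. Beta-lactamase activity was read by LiveBLAzer fluorescence after 2 h at room temperature.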

[7] = p53 small molecule agonists, cell-based qHTS assay with rat liver microsomes (AID 1963578)
How it was run: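 p53RE-bla cells were exposed to compounds together with rat liver microsomes (0.5 mg/mL final) and NADPH (0.5 mg/mL final) for 16 h at 37 C, then read by LiveBLAzer beta-lactamase fluorescence after 2 h at room temperature.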

[8] = p53 small molecule agonists, cell-based qHTS assay with rat liver microsomes: qHTS cell viability counter screen (AID 1963580); note: nearly all actives have a fitted effect of over 45% in size
How it was run: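 p53RE-bla HCT-116 cells were exposed 16 h at 37 C to compounds with rat liver microsomes (0.5 mg/mL) and NADPH (0.5 mg/mL). Viability was measured in the same wells as ATP content by CellTiter-Glo luminescence.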

[9] = target: 5-hydroxytryptamine receptor 2A (Homo sapiens) (UniProt P28223); test: 5-hydroxytryptamine receptor 2A (HTR2A) small molecule antagonists, cell-based qHTS assay (AID 1963586); note: nearly all actives have a fitted effect of over 45% in size
How it was run: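 Antagonist-mode intracellular calcium assay: DOI (4 nM) added after 5 min compound pre-incubation at room temperature to dye-loaded HTR2A-CHO cells. Fluorescence followed for 3 min, sampled every second.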

[10] = target: 5-hydroxytryptamine receptor 2A (Homo sapiens) (UniProt P28223); test: 5-hydroxytryptamine receptor 2A (HTR2A) small molecule agonists, cell-based qHTS assay (AID 1963587); note: nearly all actives have a fitted effect of over 30% in size
How it was run: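 CHO cells stably expressing human HTR2A, plated 18 h, loaded with calcium dye 1 h at 37 C. Agonist mode: compounds added and intracellular calcium fluorescence recorded kinetically for 2 min at 1 sec intervals.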

[11] = target: Muscarinic acetylcholine receptor M1 (Homo sapiens) (UniProt P11229); test: Cholinergic receptor muscarinic 1 (CHRM1) small molecule antagonists, cell-based qHTS assay (AID 1963588); note: nearly all actives have a fitted effect of over 40% in size
How it was run: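 CHRM1-CHO calcium-flux assay, antagonist mode. Cells were seeded 18 h, dye-loaded 1 h at 37 C and given compound for 5 min at RT, then acetylcholine was added at 50nM. FDSS fluorescence was read 3 min; 15 concentrations, three runs.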

[12] = target: Muscarinic acetylcholine receptor M1 (Homo sapiens) (UniProt P11229); test: Cholinergic receptor muscarinic 1 (CHRM1) small molecule agonists, cell-based qHTS assay (AID 1963589); note: nearly all actives have a fitted effect of over 35% in size
How it was run: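 CHO cells stably expressing human CHRM1, seeded 18 h at 37 C/5% CO2, dye-loaded 1 h at 37 C, then given compound in agonist mode; intracellular calcium fluorescence read kinetically at 1 s intervals. Fifteen concentrations, three independent runs.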

[13] = target: Beta-2 adrenergic receptor (Homo sapiens) (UniProt P07550); test: Adrenergic beta2 receptor (ADRB2) small molecule antagonists, cell-based qHTS assay (AID 1963592); note: series mostly up to about 92 µM; nearly all actives have a fitted effect of over 50% in size
How it was run: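 Cells (CHO, stable ADRB2 overexpression) incubated 18-20hr at 37C; compounds added from DMSO; agonist mix (1nM isoproterenol, 100uM IBMX, 25uM Ro-20-1724) added; 0.5hr RT; d2-cAMP and anti-cAMP-cryptate added; 1hr RT; 665/615 nm read.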

[14] = target: D(2) dopamine receptor (Homo sapiens) (UniProt P14416); test: Dopamine D2 receptor (DRD2) small molecule agonists, cell-based qHTS assay (AID 1963594); note: nearly all actives have a fitted effect of over 35% in size
How it was run: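 HEK293 cells stably expressing human DRD2, pre-treated with PDE inhibitor Ro20-1724 (0.1 mM final) and compound 10 min at room temperature, then stimulated with NKH477 (200nM […]) for 30 min. cAMP read by HTRF (665/620 nm).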

[15] = target: D(2) dopamine receptor (Homo sapiens) (UniProt P14416); test: Dopamine D2 receptor (DRD2) small molecule antagonists, cell-based qHTS assay (AID 1963595; active = well fitted inhibition curve with a large enough effect in the signal ratio in the repeat runs, with a control signal flat; the % refers to the signal ratio)
How it was run: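 DRD2-HEK293; 0.1 mM Ro20-1724; cpd 10 min RT; NKH477 200 nM + quinpirole 12 nM, 30 min RT; HTRF cAMP (cAMP-d2/anti-cAMP cryptate), 665/620 nm ratio after 1 h.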

[16] = p53 small molecule agonists, cell-based qHTS assay (AID 1963582; active = well fitted activation curve with a large enough effect in the signal ratio in the repeat runs, not every such curve was filed as active; the % refers to the signal ratio)
How it was run: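 p53RE-bla beta-lactamase reporter cells rested 5 h at 37 C/5% CO2, then received compounds in DMSO by pin transfer and were incubated 16 h at 37 C. LiveBLAzer B/G FRET substrate was loaded for 2 h at room temperature before fluorescence reading.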

[17] = cAMP Responsive Elements (CRE) small molecule agonists, cell-based qHTS assay (AID 1963590)
How it was run: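 CRE-bla HEK 293T cells in DMEM with 10% dialyzed FBS, NEAA, pyruvate and 25 mM HEPES were plated 18 h at 37 C/5% CO2, then exposed to compounds in DMSO for 3 h before LiveBLAzer B/G FRET substrate addition.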

[18] = cAMP Responsive Elements (CRE) small molecule antagonists, cell-based qHTS assay (AID 1963591; active = well fitted inhibition curve with a large enough effect in the signal ratio in the repeat runs, not every such curve was filed as active; the % refers to the signal ratio)
How it was run: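 CRE-bla HEK293T cells were plated 18 h at 37 °C/5% CO2, pinned with compound in DMSO, then stimulated with NKH477 at 0.25 uM final for 3 h. LiveBLAzer B/G FRET substrate was added and plates incubated 2 h at room temperature.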

[19] = p53 small molecule agonists, cell-based qHTS assay: qHTS cell viability counter screen (AID 1963581); note: nearly all actives have a fitted effect of over 45% in size
How it was run: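 p53RE-bla HCT-116 cells were exposed to compounds for 16 h at 37 C; after the beta-lactamase FRET read in the same wells, CellTiter-Glo was added and luminescence (intracellular ATP) read after 30 min at room temperature.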
% is set by controls: 0 for no effect and ±100 for the full control effect.

Sequence of 5-hydroxytryptamine receptor 2A (Homo sapiens) (P28223 whole entry, looked up): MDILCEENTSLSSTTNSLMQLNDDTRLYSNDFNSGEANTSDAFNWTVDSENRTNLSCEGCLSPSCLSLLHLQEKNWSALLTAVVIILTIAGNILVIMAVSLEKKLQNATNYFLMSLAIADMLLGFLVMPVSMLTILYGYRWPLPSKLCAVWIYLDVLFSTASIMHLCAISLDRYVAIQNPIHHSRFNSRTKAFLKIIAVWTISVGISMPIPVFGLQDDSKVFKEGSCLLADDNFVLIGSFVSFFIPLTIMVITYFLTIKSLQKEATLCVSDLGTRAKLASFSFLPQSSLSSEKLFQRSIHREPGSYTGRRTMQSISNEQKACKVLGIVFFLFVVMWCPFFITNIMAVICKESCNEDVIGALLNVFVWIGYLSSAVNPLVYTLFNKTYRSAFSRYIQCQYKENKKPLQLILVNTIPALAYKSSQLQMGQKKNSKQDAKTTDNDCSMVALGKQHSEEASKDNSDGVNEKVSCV
Sequence of D(2) dopamine receptor (Homo sapiens) (P14416 whole entry, looked up): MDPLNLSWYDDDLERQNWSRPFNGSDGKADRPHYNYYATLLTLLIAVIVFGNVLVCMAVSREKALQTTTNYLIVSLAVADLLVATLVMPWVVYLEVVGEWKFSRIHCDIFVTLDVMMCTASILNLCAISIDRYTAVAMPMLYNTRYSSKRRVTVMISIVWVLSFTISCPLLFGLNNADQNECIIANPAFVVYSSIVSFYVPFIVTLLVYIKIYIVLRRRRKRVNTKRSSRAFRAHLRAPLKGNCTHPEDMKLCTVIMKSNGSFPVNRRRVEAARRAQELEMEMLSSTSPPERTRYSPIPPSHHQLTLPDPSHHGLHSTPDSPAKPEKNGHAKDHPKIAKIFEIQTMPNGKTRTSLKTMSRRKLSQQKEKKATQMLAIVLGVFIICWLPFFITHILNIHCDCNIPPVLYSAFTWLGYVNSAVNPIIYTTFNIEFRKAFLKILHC
Sequence of KiSS-1 receptor (Homo sapiens) (Q969F8 whole entry, looked up): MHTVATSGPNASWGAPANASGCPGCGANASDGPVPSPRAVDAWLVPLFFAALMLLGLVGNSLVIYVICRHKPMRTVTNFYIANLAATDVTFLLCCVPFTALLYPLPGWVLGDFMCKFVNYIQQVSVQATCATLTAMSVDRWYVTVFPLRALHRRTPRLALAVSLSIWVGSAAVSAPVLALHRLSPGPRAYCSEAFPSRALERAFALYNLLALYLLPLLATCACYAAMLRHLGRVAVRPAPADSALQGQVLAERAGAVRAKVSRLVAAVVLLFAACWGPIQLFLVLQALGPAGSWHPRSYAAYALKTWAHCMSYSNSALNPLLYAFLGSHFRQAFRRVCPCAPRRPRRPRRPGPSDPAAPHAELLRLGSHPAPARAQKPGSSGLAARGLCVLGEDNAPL
Sequence of Gonadotropin-releasing hormone receptor (Homo sapiens) (P30968 whole entry, looked up): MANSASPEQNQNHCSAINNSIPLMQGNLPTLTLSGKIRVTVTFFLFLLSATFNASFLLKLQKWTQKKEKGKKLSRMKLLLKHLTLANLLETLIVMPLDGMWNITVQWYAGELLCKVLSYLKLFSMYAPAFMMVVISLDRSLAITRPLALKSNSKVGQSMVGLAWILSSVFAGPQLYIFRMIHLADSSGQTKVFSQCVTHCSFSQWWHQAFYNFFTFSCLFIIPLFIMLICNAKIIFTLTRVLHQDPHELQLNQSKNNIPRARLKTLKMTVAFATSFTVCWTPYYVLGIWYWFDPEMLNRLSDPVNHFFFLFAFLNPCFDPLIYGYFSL
Sequence of Muscarinic acetylcholine receptor M1 (Homo sapiens) (P11229 whole entry, looked up): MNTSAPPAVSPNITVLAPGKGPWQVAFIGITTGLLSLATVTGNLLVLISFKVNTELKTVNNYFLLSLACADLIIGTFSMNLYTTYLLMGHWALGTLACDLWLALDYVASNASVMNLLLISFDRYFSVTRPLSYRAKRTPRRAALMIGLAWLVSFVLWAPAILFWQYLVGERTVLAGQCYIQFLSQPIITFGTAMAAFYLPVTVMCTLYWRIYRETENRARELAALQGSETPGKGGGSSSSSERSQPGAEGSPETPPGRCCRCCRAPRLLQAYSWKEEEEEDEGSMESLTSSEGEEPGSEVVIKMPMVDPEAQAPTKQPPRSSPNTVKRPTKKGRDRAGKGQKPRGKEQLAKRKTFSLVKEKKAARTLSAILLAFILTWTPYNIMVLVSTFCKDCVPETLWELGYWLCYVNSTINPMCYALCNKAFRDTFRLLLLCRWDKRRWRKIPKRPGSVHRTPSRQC
Sequence of Beta-2 adrenergic receptor (Homo sapiens) (P07550 whole entry, looked up): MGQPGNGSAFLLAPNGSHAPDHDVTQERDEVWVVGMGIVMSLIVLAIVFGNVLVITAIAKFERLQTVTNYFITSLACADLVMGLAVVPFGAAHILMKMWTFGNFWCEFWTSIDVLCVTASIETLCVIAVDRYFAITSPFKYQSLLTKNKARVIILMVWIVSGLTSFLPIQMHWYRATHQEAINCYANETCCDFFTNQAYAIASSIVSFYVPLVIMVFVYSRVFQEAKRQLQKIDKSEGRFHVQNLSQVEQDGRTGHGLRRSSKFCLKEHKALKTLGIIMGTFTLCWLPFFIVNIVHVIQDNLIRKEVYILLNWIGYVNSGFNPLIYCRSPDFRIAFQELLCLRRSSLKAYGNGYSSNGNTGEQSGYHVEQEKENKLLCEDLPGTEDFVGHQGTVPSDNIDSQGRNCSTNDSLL

C=CC(=O)OCCOCCOC(=O)C=C
inactive: Potency [3] | outcome [4] | outcome [5] | Potency [6] | Potency [7] | Potency [8] | Potency [9] | Potency [10] | Potency [11] | Potency [12] | Potency [13] | Potency [14] | Potency [15]
active: Potency [1] 54.7 µM | Potency [2] 24.4 µM

NC[C@H]1O[C@H](O[C@H]2[C@H](O[C@@H]3O[C@H](CO)[C@@H](O)[C@H]3O)C(O)[C@H](N)C[C@@H]2N)[C@H](N)[C@@H](O)[C@@H]1O (stereo not given in full)
inactive: activity change, negative = cytotoxicity [1] -6.49% [at 8.39 µM] | activity, positive = activation [2] -8.73% [at 8.39 µM] | activity change [3] -0.504% [at 5.22 µM, active compounds read high] | activation [4] -0.532% [at 6.97 µM] | activation [5] -0.0987% [at 5.23 µM] | activation [6] 0.817% [at 5.99 µM] | activation [7] -0.761% [at 5.99 µM] | activation [16] -3.27% [at 5.99 µM] | activity, negative = inhibition [9] 2.42% [at 5.62 µM] | activation [10] -4.1% [at 7.02 µM] | activity, negative = inhibition [11] 1.47% [at 5.58 µM] | activation [12] 0.272% [at 6.97 µM] | activity change, negative = inhibition [15] -1.87% [at 8.38 µM]

CC1(C)Cc2cccc(N)c2O1
inactive: Potency [1] | Potency [2] | Potency [3] | outcome [4] | outcome [5] | Potency [6] | Potency [7] | Potency [8] | Potency [16] | Potency [10] | Potency [11] | Potency [12] | Potency [17] | Potency [18] | Potency [13] | Potency [14]

Oc1ccc2c(c1)OCO2
inactive: Potency [1] | Potency [2] | Potency [3] | outcome [4] | outcome [5] | Potency [6] | Potency [7] | Potency [8] | Potency [16] | Potency [9] | Potency [10] | Potency [12] | Potency [17] | Potency [18] | Potency [14] | Potency [15]

CC(C)Cn1cnc2c(N)nc3ccccc3c21
inactive: activity change, negative = cytotoxicity [1] -5.63% [at 19 µM] | activity, positive = activation [2] 7.96% [at 19 µM] | activity change [3] -1.43% [at 11.8 µM, active compounds read high] | activation [4] 1.32% [at 15.8 µM] | activation [5] -0.0034% [at 11.8 µM] | activation [6] 13.5% [at 13.5 µM] | activation [7] -0.62% [at 13.6 µM] | activity change, negative = cytotoxicity [8] -0.545% [at 13.5 µM] | activation [17] 3.84% [at 19 µM] | activity change, negative = inhibition [18] 2.85% [at 18.9 µM] | activity change, negative = inhibition [13] -12.1% [at 19 µM]

Clc1ccnc(Cl)n1
inactive: Potency [1] | Potency [3] | outcome [4] | outcome [5] | Potency [6] | Potency [7] | Potency [19] | Potency [16] | Potency [9] | Potency [10] | Potency [11] | Potency [12] | Potency [17] | Potency [18] | Potency [13] | Potency [14] | Potency [15]
active: Potency [2] 69.6 µM

CC(=O)OC(C)c1ccccc1 (stereo not given)
inactive: Potency [1] | Potency [2] | Potency [3] | outcome [4] | outcome [5] | Potency [6] | Potency [7] | Potency [8] | Potency [9] | Potency [10] | Potency [11] | Potency [12] | Potency [17] | Potency [13] | Potency [14] | Potency [15]
